In PubChem BioAssay AID651955 (The Scripps Research Institute Molecular Screening Center, 2012):
About 40 (2%) of roughly 2,400 compounds were called active. Rule as the data show it: active = activation above about 37%; inactive = the rest. A selection follows.

Biological target: Trace amine-associated receptor 1 (Homo sapiens) (UniProt Q96RJ0)
Assay: TAAR1 activation by candidate antagonists – cell-based, fluorescence, counter-screen for TAAR1 antagonist project (AID 651955);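 also: CHO cells stably expressing TAAR1 with calcium dye readout; 0% = DMSO vehicle and 100% = full agonist response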
Details: hTAAR1 cell line, agonist mode, at 3 µM, active compounds read high

Sequence of Trace amine-associated receptor 1 (Homo sapiens) (Q96RJ0 whole entry, looked up): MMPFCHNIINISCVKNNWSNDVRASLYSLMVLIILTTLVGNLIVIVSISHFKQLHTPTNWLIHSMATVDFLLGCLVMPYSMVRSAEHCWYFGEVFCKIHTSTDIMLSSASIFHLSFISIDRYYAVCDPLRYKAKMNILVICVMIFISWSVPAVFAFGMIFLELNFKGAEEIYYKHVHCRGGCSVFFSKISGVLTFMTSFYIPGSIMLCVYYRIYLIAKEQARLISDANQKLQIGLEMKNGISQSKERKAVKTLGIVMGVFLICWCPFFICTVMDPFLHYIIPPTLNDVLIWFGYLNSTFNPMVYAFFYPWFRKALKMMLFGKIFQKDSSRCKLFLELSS

Question: Which activation does the source give for `COC(=O)C1=C(C)N(Cc2ccc(F)cc2)C(=S)NC1c1cccc(Cl)c1` (configuration not stated) here?
Answer: 3.48% (inactive)

Question: Which activation does the source give for `O=c1[nH]c(CSc2ncc(-c3ccc(F)cc3)n2Cc2ccco2)nc2ccccc12` here?
Answer: 17.5% (inactive)

Question: For `CCOc1ccc(NC(=O)N2CC=C(n3c(=O)[nH]c4ccccc43)CC2)cc1`, which activation is on record?
Answer: 6.44% (inactive)

Question: `CC(=O)N1CCN(C(=O)c2cc(-c3ccc(Cl)s3)nc3ccccc23)CC1` was tested. Which activation did it give?
Answer: 13% (inactive)

Question: For `CC(C)Oc1cc(F)ccc1-c1cc(C(=O)Nc2ccc(F)cc2)[nH]n1`, which activation is on record?
Answer: 2.53% (inactive)

Question: How did the activation turn out when `Nc1nonc1-n1nnc(C(=O)N/N=C/c2c[nH]c3ccccc23)c1-c1ccccc1` was run?
Answer: 2.36% (inactive)

Question: With `COc1ccc(NC(=O)C2CCCN(S(=O)(=O)c3cccc4cccnc34)C2)cc1OC` (configuration not stated) as the molecule, how does the activation read?
Answer: 5.06% (inactive)

Question: For `Cc1ccc(NC(=O)c2ccc(CSc3ncnc4nc[nH]c34)cc2)c(C)c1`, which activation is on record?
Answer: 3.79% (inactive)

Question: How did the activation turn out when `C=CCc1cc(S(=O)(=O)c2ccc(O)c(CC=C)c2)ccc1O` was run?
Answer: 9.65% (inactive)

Question: Which activation does the source give for `CC(C)(C)OC(=O)NCCCCCNC(=O)c1nc[nH]c1C(=O)NCc1ccccc1` here?
Answer: 7.66% (inactive)

Question: `C=CCC[C@H](Cc1ccc(F)cc1)C(=O)OC[C@H](C)NC(=O)[C@H](CC=C)CC(=O)N(CCO)Cc1ccccc1` was tested. Which activation did it give?
Answer: 6.83% (inactive)

Question: For `Cc1cccc(C)c1NC(=O)CNC(=O)C1CCCC1`, which activation is on record?
Answer: 6.49% (inactive)

Question: Which activation does the source give for `O=C(OCC(=O)N(CCc1ccccc1)Cc1ccccc1)c1ccccc1[N+](=O)[O-]` here?
Answer: 7.56% (inactive)

Question: How did the activation turn out when `O=C(Nc1ccccc1-c1nnn(CC(=O)N2CCN(c3ccccc3)CC2)n1)c1cccs1` was run?
Answer: 6.9% (inactive)

Question: Which activation does the source give for `COC(=O)c1sccc1NC(=O)c1cc(OC)c(OC)c(OC)c1` here?
Answer: 6.39% (inactive)

Question: Which activation does the source give for `COc1cc(OC)cc(C(=O)OCC(=O)Nc2sccc2C(N)=O)c1` here?
Answer: 16.7% (inactive)

Question: For `COc1ccc(-c2cc(C(=O)Nc3ccccc3O)c3ccccc3n2)cc1`, which activation is on record?
Answer: 16.7% (inactive)

Question: How did the activation turn out when `Cc1ccc2c(c1)N(CC(=O)NCCc1ccc(Cl)cc1)C(=O)c1cccnc1O2` was run?
Answer: 5.11% (inactive)

Question: Which activation does the source give for `C[C@H](NC(=O)c1nc[nH]c1C(=O)NCC(=O)OC(C)(C)C)C(=O)OCc1ccccc1` here?
Answer: 11.1% (inactive)

Question: How did the activation turn out when `OC(c1ccccc1)(c1ccccc1)C1CCN(CCCOc2ccc(-c3ccsc3)cc2)CC1` was run?
Answer: 33.1% (inactive)

Question: Which activation does the source give for `COC(=O)[C@@]1(Sc2ccc(C)cc2)CC(=O)N(c2cccc(SC)c2)[C@@H]1c1ccccc1` here?
Answer: 9.64% (inactive)

Question: How did the activation turn out when `CCc1ccc2c(c1)NC(=O)C2(C)Cc1ccc(OC(F)(F)F)cc1` (configuration not stated) was run?
Answer: 25.6% (inactive)

Question: How did the activation turn out when `CSC(=S)N/N=C/c1c[nH]c2ccccc12` was run?
Answer: 12% (inactive)

Question: `Cc1nn(-c2ccccc2)c(C)c1NC(=O)COC(=O)c1cc(Cl)ccc1O` was tested. Which activation did it give?
Answer: 10.5% (inactive)

Question: For `COc1ccc(N(CC(=O)N/N=C/c2cccs2)S(=O)(=O)c2ccc(OC)c(OC)c2)cc1`, which activation is on record?
Answer: 11.5% (inactive)

Question: Which activation does the source give for `COC(=O)Cc1nnn2c1[C@H](C)[C@H](c1ccccc1Br)OCC2` here?
Answer: 7.69% (inactive)

Question: With `CCOC(=O)C1=C(NC(=S)NC(=O)c2ccccc2)c2ccccc2CC1(C)C` as the molecule, how does the activation read?
Answer: 31.1% (inactive)

Question: For `CCOC(=O)C1C(c2ccc(OC)c(OC)c2)c2c([nH][nH]c2=O)CC1(C)O` (configuration not stated), which activation is on record?
Answer: 3.71% (inactive)

Question: With `CSCCC(NC(=O)COc1ccccc1)C(=O)OCCOc1ccc(Br)cc1` (configuration not stated) as the molecule, how does the activation read?
Answer: 4.8% (inactive)

Question: `COc1ccc(CC(=O)Nc2c(C(N)=O)oc3ccccc23)cc1` was tested. Which activation did it give?
Answer: 6.71% (inactive)

Question: `NNC(=O)CNC(c1ccccc1)c1cc(Cl)ccc1NC(=O)c1ccccc1` (configuration not stated) was tested. Which activation did it give?
Answer: 8.83% (inactive)

Question: For `CSCCC(NC(=O)COc1ccccc1)C(=O)OCC(=O)c1cc2ccccc2o1` (configuration not stated), which activation is on record?
Answer: 3.28% (inactive)

Question: For `Cc1nc(N2CCN(c3ccccn3)CC2)c2c(C)c(C(=O)Nc3ccc(F)cc3)sc2n1`, which activation is on record?
Answer: 5.28% (inactive)

Question: How did the activation turn out when `CC(=O)OCCN(CCCn1c(-c2ccncc2)nc2ccccc21)c1nc(-c2ccc(C)cc2)cs1` was run?
Answer: 2.91% (inactive)

Question: With `CCOc1ccc(N2CC(C(=O)N/N=C/c3sccc3C)CC2=O)cc1` (configuration not stated) as the molecule, how does the activation read?
Answer: 3.12% (inactive)

Question: Which activation does the source give for `O=C(NCC1CCCO1)c1cc2c([nH]c3ccccc32)c(-c2ccc(F)cc2)n1` (configuration not stated) here?
Answer: 3.66% (inactive)

Question: With `Fc1ccc(/C=N/Nc2nc(-c3cccnc3)nc3ccccc23)cc1` as the molecule, how does the activation read?
Answer: 3.24% (inactive)

Question: How did the activation turn out when `N#Cc1cccc(NC(=O)COC(=O)c2ccccc2C(=O)c2ccc(Cl)c([N+](=O)[O-])c2)c1` was run?
Answer: 3.29% (inactive)

Question: For `O=C(NCCN1CCOCC1)c1ccccc1N1C(=O)[C@@H]2Cc3c([nH]c4ccccc34)C(c3cccc(Cl)c3)N2C1=O` (some centres not stated), which activation is on record?
Answer: 5.75% (inactive)

Question: `Cc1ccc(C)c(N2CCN(C(=O)CCCCCn3c(=S)[nH]c4ccc(N5CCOCC5)cc4c3=O)CC2)c1` was tested. Which activation did it give?
Answer: 6.46% (inactive)

Question: `COc1ccc(C2=NOC(Cn3nc(C(=O)NCc4ccc5c(c4)OCO5)cc3-c3ccccc3)C2)cc1` (configuration not stated) was tested. Which activation did it give?
Answer: 6.17% (inactive)

Question: Which activation does the source give for `O=C(COC(=O)c1c2c(nc3ccccc13)CCCC2)c1ccc(Br)s1` here?
Answer: 0.2% (inactive)

Question: For `CC(C)N(Cc1ccccc1)C(=O)COC(=O)c1ccccc1SCC(=O)N1CCCC1`, which activation is on record?
Answer: 10.5% (inactive)

Question: Which activation does the source give for `C=CCC[C@@H](Cc1ccc(F)cc1)C(=O)O[C@H](CNC(=O)[C@H](CC=C)CC(=O)N(CCO)Cc1ccccc1)c1ccccc1` here?
Answer: 2.53% (inactive)

Question: `C[C@H](O)[C@@H]1C(=O)N2CCc3c([nH]c4c(-c5ccc6c(c5)OCO6)cccc34)[C@@H]2C[C@@H]1N(C)C(=O)c1ccco1` was tested. Which activation did it give?
Answer: 7.7% (inactive)

Question: For `CC(=O)Nc1ccc(NC(=O)COC(=O)C2CCC(C(C)(C)C)CC2)cc1` (configuration not stated), which activation is on record?
Answer: 23.7% (inactive)

Question: Which activation does the source give for `COc1ccc(C(=O)Nc2cccc(NC(=O)c3ccc(OC)cc3OC)n2)c(OC)c1` here?
Answer: 6.39% (inactive)

Question: Which activation does the source give for `Cc1cccc(NC(=O)c2ccc(COc3ccccc3[N+](=O)[O-])o2)n1` here?
Answer: 1.12% (inactive)

Question: Which activation does the source give for `COc1ccc(S(=O)(=O)N(CC(=O)NCc2ccco2)c2ccc(F)cc2)cc1` here?
Answer: 7.31% (inactive)

Question: With `COc1ccc(-c2nn(-c3ccccc3)cc2C(=O)Nc2nccs2)cc1OC` as the molecule, how does the activation read?
Answer: 7.13% (inactive)

Question: With `COc1ccc(OC)c2[nH]c(=O)c(CCNC(=O)C(=O)c3c[nH]c4ccccc34)cc12` as the molecule, how does the activation read?
Answer: 10.8% (inactive)

Question: With `Oc1ccc(/C=N/Nc2nc(-c3ccccc3F)nc3ccccc23)c(O)c1` as the molecule, how does the activation read?
Answer: 9.34% (inactive)
